Screening data deposited in PubChem BioAssay by National Center for Advancing Translational Sciences (NCATS).
HT1080 IDH1KD tx: qHTS for induction of synthetic lethality in tumor cells producing 2HG: qHTS for the HT-1080-IDH1KD cell line. HT-1080 IDH1 knockdown viability, ATP luminescence, 48 h. Potency, µM (titrated, usually from 46.1 µM), hits mostly cytotoxic. 360,000 compounds, 2% hits. AID 686971, 2013
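% activity derives from luminescence (CellTiter-Glo), normalised to DMSO and no-cell wells. HT-1080-IDH1KD cells, 750/well, had 48 h compound exposure at 37 °C.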
IL1B secr inh: qHTS for Inhibitors of Inflammasome Signaling: IL-1-beta AlphaLISA Primary Screen | 360,000 compounds, 4.7% hits | THP-1 LPS/ATP IL-1B secretion, AlphaLISA, 16 h; hits give low values | activity change, % at 57.5 µM; in the data active = activity change below about -50%; inconclusive = mostly about -30% to -49%
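Secreted IL-1B measured by AlphaLISA bead assay after 16 h compound exposure of THP-1 cells; compounds (final up to 57.5 uM) added 1 h before LPS (250 ng/mL) and ATP (1.25 mM) stimulation; lower signal means less secretion.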
TDP1 cell noCPT: qHTS for Inhibitors of human tyrosyl-DNA phosphodiesterase 1 (TDP1): qHTS in cells in absence of CPT; 420,000 compounds, 15% hits; Potency, µM (titrated, usually from 46.2 µM), most hits filed as inhibitors; DT40 Tdp1-/- hTDP1 cells, no CPT, ATP luminescence, 48 h; AID 686978, 2013; also: nearly all actives have a fitted effect of over 55% in size
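Growth kinetics read by CellTiter-Glo luminescence after ≥48 hr at 37 °C. Cells: DT40 Tdp1-/- stably carrying human TDP1, 400 per well, compound exposure in the absence of CPT (DMSO vehicle).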
HT1080-NT tox: qHTS for induction of synthetic lethality in tumor cells producing 2HG: qHTS for the HT-1080-NT fibrosarcoma cell line; HT-1080-NT fibrosarcoma viability, CellTiter-Glo ATP luminescence, 48 h; Potency, µM (titrated, usually from 46.1 µM), hits mostly cytotoxic; 360,000 compounds, 1.6% hits; AID 686970, 2013;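 also: NT is the 2HG producing partner of a matched IDH1 knockdown line; nearly all actives have a fitted effect of over 55% in size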
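Luminescent CellTiter-Glo readout after 48 hours of compound exposure at 37 degrees C defined viability of HT-1080-NT cells. Activity was normalized to DMSO wells and cell-free media wells; concentration-response curves were fitted and assigned curve classes.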
DT40 TDP1 CPT: qHTS for Inhibitors of human tyrosyl-DNA phosphodiesterase 1 (TDP1): qHTS in cells in presence of CPT; 420,000 compounds, 12% hits; Potency, µM (titrated, usually from 46.2 µM), actives largely listed as inhibitors; chicken DT40 Tdp1-/-;hTDP1 cells + 20 nM CPT, ATP luminescence, 48 h; also: nearly all actives have a fitted effect of over 55% in size
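Chicken DT40 Tdp1-/- cells complemented with human TDP1, 400 cells/well, exposed to compounds plus 20 nM camptothecin for at least 48 h at 37 C; viability read as ATP content by CellTiter-Glo luminescence.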
Large screens that a line does not name were inactive. Rows were chosen to be rich in hits. Some 19% of all compounds tested hit in one or more screens of this group. Unless noted, calls follow the shape of the dose curve; as a rule, active = well fitted curve in the direction sought with a large enough effect; inconclusive = small, poorly fitted or top-dose-only effect, or another doubt; inactive = no such curve, though single readings can be large; an effect the other way counts as inactive or inconclusive.

CSCCC(c1nc2ccccc2[nH]1)n1c(-c2cc(C(F)(F)F)cc(C(F)(F)F)c2)nc2ccccc21 (centres undefined)	HT1080 IDH1KD tx 20.6µM, TDP1 cell noCPT 16.4µM, HT1080-NT tox 32.6µM, DT40 TDP1 CPT inconclusive
CC1(C)Cc2c(c(-c3ccco3)nc3sc4c(NCCN5CCOCC5)ncnc4c23)CO1	HT1080 IDH1KD tx 16.4µM, IL1B secr inh -181.2, TDP1 cell noCPT 20.6µM, HT1080-NT tox 23.1µM, DT40 TDP1 CPT 8.2µM
O=C(COc1ccc(-c2ccccc2)cc1)Nc1cccnc1	TDP1 cell noCPT 21µM, DT40 TDP1 CPT 18µM
COC(=O)c1ccccc1NC(=O)C1CCN(c2ncnc3c2nc2n3CCCCC2)CC1	TDP1 cell noCPT 16µM, DT40 TDP1 CPT 21µM
C=CCn1c(SCC(=O)O)nnc1-c1ccc(C(C)(C)C)cc1	TDP1 cell noCPT inconclusive
CCC(C)NC(=O)CNC(=O)Cn1c(C)cc2ccccc2c1=O (centres undefined)	none
Cc1ccccc1OCc1nnc(SCCN2CCCC2)n1-c1ccccc1	HT1080 IDH1KD tx inconclusive, TDP1 cell noCPT 21µM, HT1080-NT tox inconclusive, DT40 TDP1 CPT 23µM
CCOC(=O)c1c(NC(=O)C2COc3ccccc3O2)sc(C(C)=O)c1C (centres undefined)	TDP1 cell noCPT 6.5µM, DT40 TDP1 CPT 7.3µM
COc1ccccc1N1CCN(Cc2cc(=O)oc3ccccc23)CC1	TDP1 cell noCPT inconclusive, DT40 TDP1 CPT inconclusive
CC1(C(=O)NC2CCN(Cc3ccccc3)CC2)CCN1Cc1ccc2ccccc2c1 (centres undefined)	HT1080 IDH1KD tx inconclusive, TDP1 cell noCPT inconclusive, HT1080-NT tox inconclusive, DT40 TDP1 CPT inconclusive
NC(=O)c1cc(-c2ccccc2)sc1NC(=O)Cc1ccc(S(=O)(=O)N2CCOCC2)s1	none
CC(C)NS(=O)(=O)c1ccc(OCC(=O)N2CCN(c3cccc(Cl)c3)CC2)cc1	TDP1 cell noCPT 23µM, DT40 TDP1 CPT 15µM (no result: HT1080 IDH1KD tx, IL1B secr inh, HT1080-NT tox)
CCc1ccc(OCC(=O)Nc2ncn[nH]2)cc1	IL1B secr inh inconclusive
COc1ccc(-n2c(COc3cccc4ccccc34)nnc2SCC#N)cc1	HT1080 IDH1KD tx inconclusive, TDP1 cell noCPT inconclusive, HT1080-NT tox inconclusive, DT40 TDP1 CPT inconclusive
C/C(=N\OC(=O)c1c(-c2ccccc2Cl)noc1C)c1ccncc1	IL1B secr inh -145
CC(=O)N1CCN(c2ncnc3sc(-c4ccccc4)cc23)CC1	TDP1 cell noCPT inconclusive, DT40 TDP1 CPT inconclusive
Cc1nc2cnc(N3CCNCC3)nc2n(CCC#N)c1=O	none (no result: HT1080 IDH1KD tx, IL1B secr inh, HT1080-NT tox)
CCOC(=O)N1CCC(NC(=O)CS(=O)Cc2nc(-c3ccc(C)cc3)oc2C)CC1 (centres undefined)	DT40 TDP1 CPT inconclusive
CCN(CC)C(=O)CC(c1ccc(N(C)C)cc1)c1c(OC)cc(OC)c2c(-c3ccccc3)cc(=O)oc12 (centres undefined)	TDP1 cell noCPT inconclusive, DT40 TDP1 CPT inconclusive
COc1cc2c(cc1OC)C(COc1ccccc1OC)N(C(=O)C(C)C)CC2 (centres undefined)	none
COc1ccc(N2C(=O)NC3CC2(C)Oc2ccc(Cl)cc23)cc1OC (centres undefined)	TDP1 cell noCPT inconclusive, DT40 TDP1 CPT 23µM
COc1cccc(CC(=O)Nc2cc(S(=O)(=O)N3CCOCC3)ccc2N2CCN(C)CC2)c1	none
Cc1ccc(S(=O)(=O)N(C)Cc2nc(-c3ccncc3)no2)cc1	TDP1 cell noCPT inconclusive, DT40 TDP1 CPT inconclusive
COC(=O)c1ccc(N2CCN(S(=O)(=O)c3ccc(Br)cc3)CC2)c([N+](=O)[O-])c1	TDP1 cell noCPT inconclusive, DT40 TDP1 CPT inconclusive
Cc1ccc(-c2cc(C(F)F)n3ncc(C(=O)N4CCc5ccccc54)c3n2)cc1	HT1080 IDH1KD tx 2.3µM, TDP1 cell noCPT 1.8µM, HT1080-NT tox 2.9µM, DT40 TDP1 CPT 1.8µM
Cc1cc(CSc2ccccc2)ccc1NC(=O)c1ccc(C)c([N+](=O)[O-])c1	TDP1 cell noCPT 18µM
Cn1c(SCC(=O)Nc2ccc(Cl)cn2)nnc1C1CC1	IL1B secr inh -78.0
O=[N+]([O-])c1ccc(-n2nnnc2-c2ccccc2)c([N+](=O)[O-])c1	HT1080 IDH1KD tx inconclusive, IL1B secr inh -64, TDP1 cell noCPT 2.9µM, HT1080-NT tox inconclusive, DT40 TDP1 CPT 3.7µM
Cc1ccc(NC2CCCN(C(=O)CN3C(=O)CSC3=O)C2)cc1C (centres undefined)	none
COc1ccc(OC)c(CNC(=O)CCCn2ccc3cc(S(=O)(=O)N4CCCC4)ccc32)c1	TDP1 cell noCPT inconclusive, DT40 TDP1 CPT 14.6µM
CCCn1c(SCC(=O)Nc2cc(S(=O)(=O)N3CCCCC3)ccc2C)n[nH]c1=O	none
Cc1ccc(SC(=O)c2c(C)noc2-c2cc(C)on2)cc1	HT1080 IDH1KD tx inconclusive, IL1B secr inh -65, TDP1 cell noCPT 9.2µM, DT40 TDP1 CPT 18µM
CCN(CC)CCNC(=O)c1ccc2c(c1)NC(=O)C(CS(=O)(=O)Cc1ccc(F)cc1Cl)N2 (centres undefined)	TDP1 cell noCPT inconclusive, DT40 TDP1 CPT 18.4µM (no result: HT1080 IDH1KD tx, IL1B secr inh, HT1080-NT tox)
FC(F)(F)c1ccccc1-c1cncnc1NCCN1CCOCC1	TDP1 cell noCPT 1.5µM, DT40 TDP1 CPT 1µM (no result: HT1080 IDH1KD tx, IL1B secr inh, HT1080-NT tox)
Cc1noc(C)c1NC(=O)N(C)C[C@@H]1Oc2cc(Br)ccc2S(=O)(=O)N([C@H](C)CO)C[C@@H]1C	none
COc1cc(NCc2ccc3nc(N)nc(N)c3c2C)cc(OC)c1OC	TDP1 cell noCPT 0.12µM, DT40 TDP1 CPT 0.38µM (no result: HT1080 IDH1KD tx, IL1B secr inh, HT1080-NT tox)
Cc1ccccc1CC1(CO)CCCN(C(=O)CCC(F)(F)F)C1 (centres undefined)	none
CC(C)c1ccc(NC(=O)C(NS(=O)(=O)c2ccc3c(c2)CCC(=O)N3)c2ccccc2)cc1 (centres undefined)	TDP1 cell noCPT inconclusive, DT40 TDP1 CPT 20.6µM (no result: HT1080 IDH1KD tx, IL1B secr inh, HT1080-NT tox)
COCCNC(=S)N/N=C(\C)c1ccc(O)cc1	TDP1 cell noCPT inconclusive, DT40 TDP1 CPT inconclusive
Cc1onc(-c2ccccc2)c1C(=O)O/N=C(\N)c1ccc([N+](=O)[O-])o1	TDP1 cell noCPT 15µM, HT1080-NT tox inconclusive, DT40 TDP1 CPT 16µM
